# Measurements as given in PubChem BioAssay (NCI).
# About 83,000 compounds went through this panel and 20% of them were active in at least one assay; those are over-represented in the sample as a whole.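 The endpoint reported here, percent growth, reads 100 for growth as untreated, 0 for no net growth and -100 for all cells dead.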 Values without a mark were called inactive. Active and inactive are the calls of the source. Rule for the calls: active = growth percent below 10; inactive = the rest.
# Assays:
# Experiment in all cases: NCI-60 one-dose screen, 48 h (100 = growth as untreated, 0 = no growth, -100 = all killed)
# Conditions in all cases: 10 µM unless noted
# NCI-H23 lung = system: NCI-H23 lung
# NCI-H226 lung = system: NCI-H226 lung
# NCI-H322M lung = system: NCI-H322M lung
# HOP-62 NSCLC = system: HOP-62 NSCLC
# NCI-H460 lung = system: NCI-H460 lung
# HOP-92 NSCLC = system: HOP-92 NSCLC
# NCI-H522 lung = system: NCI-H522 lung
# A549/ATCC NSCLC = system: A549/ATCC NSCLC
# 786-0 renal = system: 786-0 renal
# COLO 205 colon = system: COLO 205 colon
SMILES,growth (NCI-H23 lung),growth (NCI-H226 lung),growth (NCI-H322M lung),growth (HOP-62 NSCLC),growth (NCI-H460 lung),growth (HOP-92 NSCLC),growth (NCI-H522 lung),growth (A549/ATCC NSCLC),growth (786-0 renal),growth (COLO 205 colon)
COc1cc2c(cc1[N+](=O)[O-])-c1ccc([N+](=O)[O-])cc1/C2=N/NC(N)=S,71.5%,62.6%,93.9%,99.9%,29.6%,78.3%,35.5%,69.2%,70.6%,66.7%
COc1cc(C2CC(c3cccc(Nc4ccncc4)c3)=NN2c2cc(Cl)cc(Cl)c2)cc(OC)c1OC (stereo not given),77.8%,87%,64.2%,-29.2% (active),-68.4% (active),37.4%,0.35% (active),17.9%,101%,-58.7% (active)
COc1cc2nnn3c4ncccc4c(N=O)c3c2cc1OC,112%,97%,78.6%,106%,84.9%,-12% (active),-34.3% (active),95.2%,48.2%,102%
COc1ccc(C(=O)c2cc3c(N)c(C(=O)Nc4cccc(Cl)c4C)sc3nc2C)cc1,29.3%,44%,52.6%,29.1%,6.21% (active),27.7%,-8.11% (active),13.2%,29%,-26.2% (active)
C=C(C)[C@@H]1CC[C@]2(C=O)CC[C@]3(C)[C@H](CC[C@@H]4[C@@]5(C)CCCNC(C)(C)[C@@H]5CC[C@]43C)[C@@H]12,78.7%,91.7%,91.5%,94.5%,16.7%,54.5%,84.1%,62.2%,80.9%,-78.8% (active)
O=C(O)C(/C=C/c1ccco1)=N\Nc1nc(-c2ccc(Cl)cc2)cs1,57.7%,84%,68.5%,46.4%,37.6%,51.8%,39.4%,51.4%,51.8%,94.6%
CCC(=O)c1ccc(O)c(OC)c1,96.1%,72.4%,106%,104%,104%,82.6%,88.2%,86.5%,4.29% (active),120%
O=C1NC(=S)NC(=O)C1=Cc1cn(Cc2ccccn2)c2ccccc12,77.9%,86.7%,95.5%,53.6%,10.7%,66.9%,76.6%,66.2%,43.9%,58.4%
CCN(CC)S(=O)(=O)c1cccc([N+](=O)[O-])c1,102%,85.3%,104%,74.5%,99.5%,87.9%,72.3%,65.3%,89.4%,102%
c1ccc(-c2nn(-c3ccccc3)[n+](-c3cccc4ccccc34)n2)cc1,1.91% (active),26.9%,42.2%,41.7%,1.82% (active),-13.2% (active),-8.34% (active),23.4%,42.5%,3.41% (active)
CSc1nc(O)c(-c2ccccc2)c(=O)[nH]1,103%,99.1%,101%,105%,104%,101%,94.2%,100%,101%,103%
CCOc1cc(CNc2ccc(N3CCOCC3)c(C(=O)O)c2)ccc1OC,100%,93.4%,94.8%,103%,102%,110%,99.3%,93%,112%,104%
NC(=O)c1ncn(C2OC(CO)C(O)C2O)n1 (stereo not given),89%,87.6%,86.5%,71.8%,104%,79%,79.6%,96.3%,91.6%,94.4%
CC(C)C1C2=C(NCCN1C(=O)Cc1ccccc1)C(C)(C)N(Cc1ccccc1)C2=O (stereo not given),97.4%,104%,99.2%,91.9%,104%,93.6%,93.6%,100%,97.3%,100%
Cc1nc2sc(C(=O)Nc3cccc(Br)c3)c(N)c2cc1C(=O)c1ccc(C(F)(F)F)cc1,75.1%,92%,65.7%,60.6%,63.7%,80%,84.7%,74.7%,86.4%,86.7%
CCCC/C(=N\N=C(N)N)c1ccc(F)cc1,34.9%,31.6%,61.5%,27.9%,16.2%,31.4%,10.2%,31.8%,26.8%,8.47% (active)
CCCCN(CCCC)CCc1c(C)cc(C)c(CCN(CCCC)CCCC)c1O,4.18% (active),26.8%,35.5%,62.4%,7.59% (active),-11.3% (active),-6.82% (active),41.5%,41.1%,20%
N#Cc1ccc(-c2ccc3c(c2)NC(=O)/C3=C\c2ccc[nH]2)cc1,36.4%,58.1%,70%,84.4%,76.2%,36.4%,81.8%,104%,105%,93.9%
O=C1Nc2cc(-c3ccncc3)ccc2/C1=C/c1ccc[nH]1,58.5%,78.5%,84%,105%,98.9%,104%,75.2%,101%,102%,112%
CC1NC(=S)NC(=O)/C1=C/c1cc(=O)oc2c1ccc1ccccc12 (stereo not given),93.8%,86.1%,101%,82.1%,102%,75.9%,73.8%,81.3%,107%,104%
COc1cccc(-c2nc3occn3c2-c2ccnc(NCCCNS(=O)(=O)c3cccc(F)c3)n2)c1,89.7%,62.2%,107%,108%,82.6%,91.9%,74.9%,97.4%,103%,45.5%
CN(C)C(=O)OCc1nc2c(N3CCOCC3)nc(-c3ccccc3)nc2n1C,-67.3% (active),-66.1% (active),53.4%,-46.9% (active),-71.8% (active),-68.4% (active),-46.8% (active),-29.6% (active),-71.3% (active),-70.5% (active)
COc1ccc(-c2cnnc3c(-c4cccc(C(F)(F)F)c4)cnn23)cc1,70.4%,60.9%,45.7%,3.24% (active),36%,52.7%,27.5%,63.5%,7.61% (active),135%
COc1ccc(-c2nc(SC(C)C)nc(NNC(N)=O)c2C#N)cc1,97.8%,95.4%,94.2%,83.7%,94.5%,78%,63.4%,88.6%,95.5%,117%
CCOC(=O)Oc1c(OC)cc(C(=O)O[C@@H]2C[C@@H]3CN4CCc5c([nH]c6cc(OC)ccc56)[C@H]4C[C@@H]3[C@H](C(=O)OC)[C@H]2OC)cc1OC,74.9%,102%,102%,97.9%,40.9%,19%,73.8%,41.8%,78.7%,88.9%
COc1ccccc1OCC(=O)N1CCCCCC1,92.8%,92.1%,105%,104%,105%,82.8%,96%,92.1%,117%,110%
N/C(=N\N=C\c1cc2ccccc2[nH]1)N/N=C/c1cc2ccccc2[nH]1,96.3%,93.7%,100%,95.7%,95.7%,76.6%,98%,101%,98.7%,102%
